“And” between values parts separate entries of the source, which are not always exact repeats. Equal entries are not always repeated. Compounds without any hit were thinned out: in the full panel of roughly 83,000, 20% have a hit.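 Step 1: grow cells in 96-well plates. Step 2: add test compound at a single concentration. Step 3: incubate 48 h. Step 4: record percent growth.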 The source made the active and inactive calls. How the source made its calls: active means growth percent below 10; inactive means the rest.
Experiments:
Experiment in all cases: NCI-60 one-dose screen, 48 h (100 = growth as untreated, 0 = no growth, -100 = all killed)
RPMI-8226 leukemia = details: 10 µM
OVCAR-5 ovarian = details: 10 µM unless noted
OVCAR-4 ovarian = details: 10 µM unless noted
SK-OV-3 ovarian = details: 10 µM
IGROV1 ovarian = details: 10 µM unless noted
OVCAR-3 ovarian = details: 10 µM unless noted
HS 578T breast = details: 10 µM unless noted
T-47D breast = details: 10 µM
MDA-MB-435 melanoma = details: 10 µM unless noted
SW-620 colon = details: 10 µM unless noted
MCF7 breast = details: 10 µM unless noted
KM12 colon = details: 10 µM unless noted
OVCAR-8 ovarian = details: 10 µM unless noted
NCI/ADR-RES ovarian = details: 10 µM unless noted
BT-549 breast = details: 10 µM unless noted
HCT-116 colon = details: 10 µM unless noted
HCC-2998 colon = details: 10 µM unless noted

NC1=NC(c2ccccc2OS(=O)(=O)c2ccc(Br)cc2)n2c(nc3ccccc32)N1 (stereo not drawn)
growth (RPMI-8226 leukemia): 69.8% (inactive)
growth (OVCAR-5 ovarian): 99% (inactive)
growth (OVCAR-4 ovarian): 110% (inactive)
growth (SK-OV-3 ovarian): 105% (inactive)
growth (IGROV1 ovarian): 81.8% (inactive)
growth (OVCAR-3 ovarian): 94.6% (inactive)
growth (HS 578T breast): 101% (inactive)
growth (T-47D breast): 81.2% (inactive)
growth (MDA-MB-435 melanoma): 73.1% (inactive)
growth (SW-620 colon): 96% (inactive)
growth (MCF7 breast): 77.3% (inactive)
growth (KM12 colon): 100% (inactive)

O=C1/C(=C/c2ccc(Cl)cc2)N=C(c2ccccc2)N1CCc1cccs1
growth (OVCAR-8 ovarian): 36.1% (inactive)
growth (OVCAR-5 ovarian): 30.5% (inactive)
growth (OVCAR-4 ovarian): 62.1% (inactive)
growth (SK-OV-3 ovarian): 105% (inactive)
growth (IGROV1 ovarian): 55.3% (inactive)
growth (OVCAR-3 ovarian): 79.9% (inactive)
growth (HS 578T breast): 67.7% (inactive)
growth (NCI/ADR-RES ovarian): 56.7% (inactive)
growth (T-47D breast): 97.7% (inactive)
growth (BT-549 breast): 59.8% (inactive)
growth (MDA-MB-435 melanoma): 53.2% (inactive)
growth (SW-620 colon): 51.3% (inactive)
growth (MCF7 breast): 15.7% (inactive)
growth (HCT-116 colon): 28.5% (inactive)
growth (HCC-2998 colon): 25.4% (inactive)
growth (KM12 colon): 99.2% (inactive)

COc1cc2c(cc1-c1coc3cc(OCC=C(C)C)ccc3c1=O)OCO2
growth (MCF7 breast): -12% [100 µM] (active) and -54.2% [100 µM] (active)

CCCC(=O)Oc1c2ccsc2c(OC(=O)CCC)c2ccsc12
growth (MCF7 breast): -72.6% [100 µM] (active) and -100% [100 µM] (active)

CC12NC(=C(C#N)C#N)C(C#N)=C3NC(N)=C(C#N)C(=C31)Oc1ccccc12 (stereo not drawn)
growth (MCF7 breast): 17.3% [100 µM] (inactive) and -45.9% [100 µM] (active)

CCCn1c2c(c3ccccc3c1=O)C(=O)c1ccccc1-2
growth (MCF7 breast): 51.4% [100 µM] (inactive) and 17.4% [100 µM] (inactive)

O=C(CCc1ccccc1)On1c(-c2ccccc2)nc2ccccc2c1=S
growth (MCF7 breast): -34.4% [100 µM] (active) and -60.1% [100 µM] (active)

CCC(C)[C@H]1O[C@]2(CC[C@@H]1C)C[C@@H]1C[C@@H](C/C=C(\C)[C@@H](OC3C[C@H](OC)C(O[C@H]4C[C@H](OC)[C@@H](O)[C@H](C)O4)[C@H](C)O3)[C@@H](C)/C=C/C=C3\CO[C@@H]4[C@H](O)C(C)=C[C@@H](C(=O)O1)[C@]34O)O2 (stereo partly drawn)
growth (OVCAR-8 ovarian): 42.4% (inactive)
growth (OVCAR-5 ovarian): 24.4% (inactive)
growth (SK-OV-3 ovarian): 50.8% (inactive)
growth (IGROV1 ovarian): 27.3% (inactive)
growth (OVCAR-3 ovarian): -26.5% (active)
growth (HS 578T breast): 26% (inactive)
growth (NCI/ADR-RES ovarian): 7.07% (active)
growth (T-47D breast): 18.1% (inactive)
growth (BT-549 breast): -26.3% (active)
growth (MDA-MB-435 melanoma): 3.2% (active)
growth (SW-620 colon): 18.5% (inactive)
growth (MCF7 breast): 6.74% (active)
growth (HCT-116 colon): -89.2% (active)
growth (HCC-2998 colon): -82.3% (active)
growth (KM12 colon): -11.8% (active)

C#CCn1c2c(c3ccccc3c1=O)C(=O)c1ccccc1-2
growth (MCF7 breast): 11.6% [100 µM] (inactive) and 10.4% [100 µM] (inactive)

COc1cccc(C2C3=C(COC3=O)N(CCO)c3cc4c(cc32)OCO4)c1 (stereo not drawn)
growth (RPMI-8226 leukemia): 31.4% (inactive)
growth (OVCAR-8 ovarian): 42.3% (inactive)
growth (OVCAR-5 ovarian): 35.6% (inactive)
growth (OVCAR-4 ovarian): 40.6% (inactive)
growth (IGROV1 ovarian): 30.4% (inactive)
growth (OVCAR-3 ovarian): -64.9% (active)
growth (HS 578T breast): 2.25% (active)
growth (NCI/ADR-RES ovarian): -16.2% (active)
growth (T-47D breast): 49.1% (inactive)
growth (BT-549 breast): 37.2% (inactive)
growth (MDA-MB-435 melanoma): -40.1% (active)
growth (SW-620 colon): 22.4% (inactive)
growth (MCF7 breast): 14.6% (inactive)
growth (HCT-116 colon): 8.72% (active)
growth (HCC-2998 colon): 5.59% (active)
growth (KM12 colon): 14.3% (inactive)

C=C1C(=O)OC2C1CC(O)/C(C)=C\CCC1(C)OC21 (stereo not drawn)
growth (MCF7 breast): 21.9% [100 µM] (inactive) and -83.3% [100 µM] (active)

C1CCC([PH+](C2CCCCC2)C2CCCCC2[PH+](C2CCCCC2)C2CCCCC2)CC1.[Au].[CH-]1CCCCC1CC1CCCC[N-]1 (stereo not drawn)
growth (OVCAR-4 ovarian): 37.5% (inactive)
growth (HS 578T breast): 18.3% (inactive)
growth (NCI/ADR-RES ovarian): 30.9% (inactive)

CCOc1cc2c(cc1O)/C(=N\N)C[C@@H]1[C@@H]2CC[C@]2(C)[C@@H](O)CC[C@@H]12
growth (MCF7 breast): 20.2% [100 µM] (inactive) and -66.9% [100 µM] (active)

COC(=O)c1ccc(CCc2cc(O)c(Br)cc2O)cc1
growth (MCF7 breast): -61.7% [100 µM] (active) and -71.7% [100 µM] (active)

CC1OC(OC2C(O[C@H]3CC[C@@]4(C)C(=CC[C@H]5[C@@H]6C[C@@H]7O[C@]8(CC[C@H](C)CN8)[C@@H](C)[C@@H]7[C@@]6(C)CC[C@@H]54)C3)OC(CO)C(O)C2OC2OC(CO)C(O)C(O)C2O)C(O)C(O)C1O (stereo partly drawn)
growth (MCF7 breast): 91.3% [100 µM] (inactive) and -95.2% [100 µM] (active)

C=C(C)COC(=O)c1ccccc1C(=O)OCC1(C)CO1 (stereo not drawn)
growth (RPMI-8226 leukemia): 110% (inactive)
growth (OVCAR-8 ovarian): 95.6% (inactive)
growth (OVCAR-5 ovarian): 96.8% (inactive)
growth (OVCAR-4 ovarian): 110% (inactive)
growth (SK-OV-3 ovarian): 110% (inactive)
growth (OVCAR-3 ovarian): 108% (inactive)
growth (HS 578T breast): 104% (inactive)
growth (NCI/ADR-RES ovarian): 101% (inactive)
growth (T-47D breast): 102% (inactive)
growth (BT-549 breast): 102% (inactive)
growth (MDA-MB-435 melanoma): 106% (inactive)
growth (SW-620 colon): 105% (inactive)
growth (MCF7 breast): 104% (inactive)
growth (HCT-116 colon): 105% (inactive)
growth (KM12 colon): 112% (inactive)

N#Cc1sc2nc(/C=C3/C=CC=CC3=O)c(O)n2c1N
growth (MCF7 breast): 30.3% [100 µM] (inactive) and 3.44% [100 µM] (active)

CC(=O)Nc1ccc(S(=O)(=O)N/N=C\c2ccc(Cl)c(Cl)c2)cc1
growth (OVCAR-8 ovarian): 103% (inactive)
growth (OVCAR-5 ovarian): 108% (inactive)
growth (OVCAR-4 ovarian): 113% (inactive)
growth (SK-OV-3 ovarian): 105% (inactive)
growth (OVCAR-3 ovarian): 111% (inactive)
growth (HS 578T breast): 103% (inactive)
growth (NCI/ADR-RES ovarian): 103% (inactive)
growth (T-47D breast): 86.7% (inactive)
growth (BT-549 breast): 99.7% (inactive)
growth (MDA-MB-435 melanoma): 105% (inactive)
growth (SW-620 colon): 99.7% (inactive)
growth (MCF7 breast): 95.6% (inactive)
growth (HCT-116 colon): 101% (inactive)
growth (KM12 colon): 107% (inactive)

C1CCC([PH+](C2CCCCC2)C2CCCCC2[PH+](C2CCCCC2)C2CCCCC2)CC1.O=C(C1[CH-]CCCC1)C1CCCC[N-]1.[Au] (stereo not drawn)
growth (OVCAR-4 ovarian): 18.2% (inactive)
growth (HS 578T breast): 13.8% (inactive)
growth (NCI/ADR-RES ovarian): 17.2% (inactive)
growth (T-47D breast): 10.3% (inactive)

COc1cccc(OC(=O)c2ccccc2)c1OC(=O)c1ccccc1
growth (RPMI-8226 leukemia): 68.6% (inactive)
growth (OVCAR-8 ovarian): 91.6% (inactive)
growth (OVCAR-5 ovarian): 99.4% (inactive)
growth (OVCAR-4 ovarian): 100% (inactive)
growth (SK-OV-3 ovarian): 90.4% (inactive)
growth (OVCAR-3 ovarian): 68.5% (inactive)
growth (HS 578T breast): 86.9% (inactive)
growth (NCI/ADR-RES ovarian): 9.73% (active)
growth (T-47D breast): 80.2% (inactive)
growth (BT-549 breast): 83.4% (inactive)
growth (MDA-MB-435 melanoma): -16.4% (active)
growth (SW-620 colon): 40.1% (inactive)
growth (MCF7 breast): 47.4% (inactive)
growth (HCT-116 colon): 51.3% (inactive)
growth (KM12 colon): 45.2% (inactive)

O=c1c(-c2ccc3c(c2)OCO3)coc2c3c(ccc12)OCO3
growth (MCF7 breast): -45% [100 µM] (active) and -62.5% [100 µM] (active)

ClC(Cl)(Cl)C1CCOC1n1nnc2ccccc21 (stereo not drawn)
growth (MCF7 breast): 68.3% [100 µM] (inactive) and 0.0175% [100 µM] (active)

Clc1ccc(C2=Nc3cccc4cccc(c34)N2)cc1Cl
growth (OVCAR-8 ovarian): 97.7% (inactive)
growth (OVCAR-5 ovarian): 126% (inactive)
growth (OVCAR-4 ovarian): 32.6% (inactive)
growth (IGROV1 ovarian): 71.8% (inactive)
growth (OVCAR-3 ovarian): 86% (inactive)
growth (NCI/ADR-RES ovarian): 95.8% (inactive)
growth (T-47D breast): 42.2% (inactive)
growth (BT-549 breast): 74.2% (inactive)
growth (MDA-MB-435 melanoma): 114% (inactive)
growth (SW-620 colon): 99% (inactive)
growth (MCF7 breast): 50.2% (inactive)
growth (HCT-116 colon): 93% (inactive)
growth (HCC-2998 colon): 104% (inactive)
growth (KM12 colon): 99.9% (inactive)

CC(=O)Oc1ccc2ccc(=O)oc2c1OC(C)=O
growth (MCF7 breast): -69.1% [100 µM] (active) and -65% [100 µM] (active)

CN(C)CCNc1ccc(NCC[N+](C)(C)Cc2ccc([N+](=O)[O-])cc2)c2c1C(=O)c1c(O)ccc(O)c1C2=O
growth (MCF7 breast): 24.2% [100 µM] (inactive) and -30.3% [100 µM] (active)

COc1ccc2c3c(c(=O)n(C)c2c1OC)C=CC(C)(C)O3
growth (MCF7 breast): 4.77% [100 µM] (active) and 0.153% [100 µM] (active)

COc1ccc(/C=C(\C#N)c2ccc(OC)cc2)cc1
growth (RPMI-8226 leukemia): 55.8% (inactive)
growth (OVCAR-8 ovarian): 81.9% (inactive)
growth (OVCAR-5 ovarian): 85.1% (inactive)
growth (OVCAR-4 ovarian): 81.8% (inactive)
growth (SK-OV-3 ovarian): 74.9% (inactive)
growth (OVCAR-3 ovarian): 62.6% (inactive)
growth (HS 578T breast): 86.3% (inactive)
growth (NCI/ADR-RES ovarian): 4% (active)
growth (T-47D breast): 47.4% (inactive)
growth (BT-549 breast): 95% (inactive)
growth (MDA-MB-435 melanoma): 2.31% (active)
growth (SW-620 colon): 38.6% (inactive)
growth (MCF7 breast): 36.8% (inactive)
growth (HCT-116 colon): 55.4% (inactive)
growth (KM12 colon): 28.4% (inactive)

NC(=O)c1c(Br)c(Br)c(Br)c(Br)c1C(=O)O (tested in a mixture with another compound)
growth (OVCAR-4 ovarian): 94.3% (inactive)

O=C1C=C(Nc2ccc(S(=O)(=O)Nc3nccs3)cc2)c2ccccc2C1=O
growth (MCF7 breast): -89% [100 µM] (active) and -74.5% [100 µM] (active)

CC(=O)OCC1=C(C)C[C@H]([C@@H](COC(C)=O)C2CCC3C4C[C@H]5O[C@]56CC=CC(=O)[C@]6(C)C4CC[C@@]32C)OC1=O (stereo partly drawn)
growth (MCF7 breast): -69.8% [50 µM] (active) and -84.4% [50 µM] (active)

O=c1ccc2ccccc2o1
growth (OVCAR-8 ovarian): 105% (inactive)
growth (OVCAR-5 ovarian): 104% (inactive)
growth (SK-OV-3 ovarian): 111% (inactive)
growth (IGROV1 ovarian): 111% (inactive)
growth (OVCAR-3 ovarian): 111% (inactive)
growth (HS 578T breast): 105% (inactive)
growth (NCI/ADR-RES ovarian): 105% (inactive)
growth (T-47D breast): 116% (inactive)
growth (BT-549 breast): 87.1% (inactive)
growth (MDA-MB-435 melanoma): 102% (inactive)
growth (SW-620 colon): 105% (inactive)
growth (MCF7 breast): 98.3% (inactive)
growth (HCT-116 colon): 104% (inactive)
growth (HCC-2998 colon): 106% (inactive)
growth (KM12 colon): 99.1% (inactive)

Reference: PubChem BioAssay (NCI)
